Measurements as given in the supplement of paper PMC3334620.
The full ranking holds about 33,000 sequences; the median of “E-score (-0.5 to 0.5)” is about -0.054, and the highest 2% start at about 0.39. For the sample, the highest values were picked, then their nearest neighbours and some sequences at random.

What follows are sequences tested against Ylr278c (UniProt Q05854) (assay: PBM E-score (8-mer binding enrichment) (E-score (-0.5 to 0.5)); higher = stronger / more preferred TF binding). Settings: protein concentration: 200 nM; construct: GST-DNA-binding domain.
Sequence of UniProt Q05854 (Q05854 whole entry, the tested form may be a part): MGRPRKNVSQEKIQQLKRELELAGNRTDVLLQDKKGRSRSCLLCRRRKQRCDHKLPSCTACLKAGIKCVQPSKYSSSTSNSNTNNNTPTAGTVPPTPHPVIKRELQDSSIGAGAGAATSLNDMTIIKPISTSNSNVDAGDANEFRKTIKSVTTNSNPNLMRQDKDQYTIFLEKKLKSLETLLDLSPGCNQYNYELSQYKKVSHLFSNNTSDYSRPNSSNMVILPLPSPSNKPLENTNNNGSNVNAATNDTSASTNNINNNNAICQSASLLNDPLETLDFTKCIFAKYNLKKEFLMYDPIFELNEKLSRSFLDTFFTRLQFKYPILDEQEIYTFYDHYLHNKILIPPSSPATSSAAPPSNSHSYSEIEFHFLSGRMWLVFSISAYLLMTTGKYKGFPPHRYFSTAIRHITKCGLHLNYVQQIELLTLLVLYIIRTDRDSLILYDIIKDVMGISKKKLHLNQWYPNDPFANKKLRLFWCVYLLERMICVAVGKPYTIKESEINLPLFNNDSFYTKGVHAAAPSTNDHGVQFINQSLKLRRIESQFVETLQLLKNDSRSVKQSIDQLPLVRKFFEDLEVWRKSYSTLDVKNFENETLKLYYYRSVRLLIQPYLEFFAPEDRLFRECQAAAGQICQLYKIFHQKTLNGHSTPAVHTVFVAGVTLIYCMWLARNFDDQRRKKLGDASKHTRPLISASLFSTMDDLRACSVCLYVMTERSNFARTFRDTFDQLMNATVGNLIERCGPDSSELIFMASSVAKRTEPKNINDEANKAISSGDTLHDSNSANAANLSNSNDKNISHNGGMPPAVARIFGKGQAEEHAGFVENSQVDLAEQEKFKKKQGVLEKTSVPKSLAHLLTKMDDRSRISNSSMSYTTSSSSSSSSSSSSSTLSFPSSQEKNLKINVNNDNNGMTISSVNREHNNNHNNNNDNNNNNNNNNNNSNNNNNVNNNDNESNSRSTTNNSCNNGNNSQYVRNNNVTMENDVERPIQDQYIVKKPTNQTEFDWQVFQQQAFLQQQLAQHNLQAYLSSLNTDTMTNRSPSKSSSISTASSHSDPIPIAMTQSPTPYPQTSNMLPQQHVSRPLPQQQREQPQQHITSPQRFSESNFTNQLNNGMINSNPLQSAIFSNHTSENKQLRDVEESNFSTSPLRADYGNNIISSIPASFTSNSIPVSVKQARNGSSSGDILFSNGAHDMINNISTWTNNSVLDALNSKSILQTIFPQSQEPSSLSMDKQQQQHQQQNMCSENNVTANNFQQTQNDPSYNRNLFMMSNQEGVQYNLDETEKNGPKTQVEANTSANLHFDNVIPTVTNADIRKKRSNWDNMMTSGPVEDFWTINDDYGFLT
Outline: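 PURExpress in vitro transcription/translation supplied GST-tagged yeast transcription factors, either full-length or DNA-binding domain. Applied at about 100-200 nM to universal all-10-mer Agilent arrays double-stranded by primer extension, the bound protein was detected with fluorescent anti-GST. E-scores, modified Wilcoxon-Mann-Whitney statistics, were given by the Universal PBM Analysis Suite to ungapped eight-base words pooled with their reverse complements after masliner normalisation.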

Sequence	PBM E-score
GCAGGATA	-0.221
TCCCGGAA	0.44
AGTCCGCG	0.369
TACTCCAA	-0.243
ATCTCCGA	0.478
ATCGGAAA	0.416
ATCGCGTC	-0.0429
CCGCGCCC	0.191
CGCCGCAG	0.264
AGTATCAC	-0.0655
TAACCGGA	0.431
ACCTAGCT	-0.1
CCTGATCG	-0.0211
CGGCCGGA	0.424
ATCTGTGC	-0.167
GGCGGAGA	0.444
ATGCCGGA	0.456
CCGGGAGG	0.261
GACTTGAC	-0.059
CAGTCCGC	0.202
AGAAGCCG	0.241
CCGCTCCC	0.191
CGAGGGCC	0.0992
CGCGCTTA	0.0847
GATTCCAA	-0.116

Sequence	PBM E-score
CGCGTCCA	0.0142
AATTCTCT	-0.113
GGAGAAAC	0.309
AGGCGGAC	0.386
ATTTAAGA	-0.154
AAACGCCA	0.0115
AACCCGGA	0.435
CACGGAAG	0.228
CTCCTCAC	-0.185
GGGATGAC	0.0341
TCATCGAA	-0.174
ACCCAGTC	-0.0927
CGGAGACA	0.39
GAAGTTAC	0.0322
AAAGCAGC	-0.0496
ATGTCGGA	0.397
AAATAGCC	-0.00231
CCGGCCGA	0.415
ATGAGGAG	-0.132
AAATCGGG	0.276
AATTCCCA	-0.035
AAGCTATG	-0.249
ACCTCCGG	0.47
AGCCGCCG	0.313
AGGCGGAG	0.39

Sequence	PBM E-score
CACCGCTG	-0.0372
AACGCGGC	0.183
ATCAAAAA	0.0906
AGGAGGAA	-0.165
GCGGAAAA	0.379
CAGATAAC	0.123
CGGGACTC	0.341
GCTTTTGA	-0.0305
ATAAGACC	0.0726
AAGCCACG	-0.0652
CAGCGGAC	0.257
GACGCACA	0.146
ACTGAGAG	-0.25
CAAGATTG	-0.151
ACAGGCCG	0.156
CATTCCTA	-0.212
CGTCGCAG	-0.192
TCCGACAA	0.39
CGTGAACG	-0.0842
GCCCCGAC	0.278
GTTGTGTA	-0.159
CGAGTACA	0.0348
GCTCCAGA	-0.103
CCTCTCAA	0.0673
CAATGCCG	0.365

Sequence	PBM E-score
GGGAGTCA	-0.00639
CATCCGAC	0.289
CAGAGACG	-0.0283
CTGGAGCC	0.0766
GCGTGAGA	-0.0361
GGATGGGA	0.0151
AGCTCCGC	0.436
AAGTGGTA	-0.0771
ATCGCTTG	-0.321
GGGAGCGA	-0.116
ACTGCCCA	-0.151
ACTGTTCA	-0.122
AGTTCCGA	0.43
AGGAGACG	-0.12
CCTGTGGC	-0.166
TGCCGTAA	-0.0603
CGGATTCC	0.427
CGGAACAC	0.353
AACTCGGA	0.392
AGCACCGC	0.121
CAATCCGC	0.197
AGCGGAGG	0.302
CCGACGCC	0.361
CCGCCCGG	0.402
ACGGAGGA	0.383

Sequence	PBM E-score
CCGGAATC	0.435
CAACTCCA	0.0206
TATTCCCA	0.138
GGCGTGTA	-0.155
CGATCGTA	0.00037
AGGAATTA	0.0107
ATTTGAGC	-0.102
CGGACTAA	0.423
GGGGAGAA	0.0935
CGTCTATC	0.0841
AGTTGTGG	-0.0534
TCCGACGA	0.397
GGACACAC	0.149
AAGAGAGT	-0.0766
ATACGGTG	0.0149
GTGTACGA	-0.00044
CTCCGAAC	0.457
GCGGATCC	0.271
TCCGGCAA	0.431
ACCGCCGC	0.235
CGGCGTTA	0.405
ATTATCCG	0.393
CGAACGGA	0.312
CGGGGGTA	0.334
CAATCCCG	0.368

Sequence	PBM E-score
CATTTGGG	-0.0571
ATGAAGCC	0.0954
TCTCCGAA	0.455
CTCCGACC	0.458
CGCCATAG	-0.135
AACTGACC	0.152
TAAGAGTA	-0.0846
CGCCGGCG	0.463
CCGGGGAC	0.242
AACGGAGG	0.3
AAGATCTT	0.0756
GTCTGCGA	-0.207
CCTGAAGA	-0.0995
ATACCGGC	0.354
CGCGGAGC	0.41
CCGGAGCA	0.473
AGGATTCC	-0.00339
CATGCCGA	0.217
ACGGAGCT	0.395
AGGGGATC	-0.0127
AGGAATAC	-0.0793
GAAACTTC	0.0593
ATTTAAAA	0.114
CGGAGTGA	0.459
CACTGTAC	-0.378

Sequence	PBM E-score
CGCCGATA	0.37
AACTCCAT	0.214
GAATCGCA	-0.0817
CGAGAACG	0.232
GGGAGTTA	0.195
GACTATGA	-0.11
AACCGTGA	-0.0334
AACTCCTG	0.152
AGGAGTCC	0.13
CCCTTTAA	-0.0852
AACCTAGT	-0.00542
TCCTCCAA	-0.245
AGTGAGCC	-0.162
CATCCGAA	0.303
AGCGCAGG	0.169
ACTTCAGG	-0.0351
ATTCCTGG	-0.0751
GGCCGGAA	0.422
CGGACTTA	0.452
AATTCCGA	0.48
CACCGACC	0.192
AGGGATTC	-0.0988
